Records with an inconclusive call do not appear. Where a call stands in place of a potency, no number is given. The source made the active and inactive calls. Calls follow the shape of the dose curve; as a rule, active = well fitted cell-killing curve with a large enough effect; inconclusive = small, poorly fitted or top-dose-only effect; inactive = flat fitted curve, though single readings scatter.
Experiment: qHTS of pediatric cancer cell lines to identify multiple opportunities for drug repurposing: Primary screen for control Hh wild type fibroblast cells (AID 1347106); also: nearly all actives have a fitted effect of over 55% in size
Conditions: Hh wild-type fibroblast viability, CellTiter-Glo luminescence, 48 h; series mostly up to 46 µM
How it was run: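 Viability after 48 h compound treatment at 37C, 500-1,000 cells/well, read as ATP luminescence with CellTiter-Glo. Primary screens used 11-point (MIPE, 0.78 nM-46 µM) or 8-point (NPC, 0.59 nM-46 µM) final concentrations; follow-up screens used 11-point dilutions.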
Potency is read from the fitted curve at half-maximal effect.

| SMILES | Potency |
| --- | --- |
| Cc1ccc(/C=N/NC(=O)c2ccccc2Oc2ccccc2)o1 | inactive |
| Cc1c(NC(=O)c2ccc(C(C)(C)C)cc2)cccc1-c1cn(C)c(=O)c(Nc2ccc(C(=O)N3CCOCC3)cc2)n1 | inactive |
| COc1cccc2c1CCCC2CCCN1CCN(C2CCCCC2)CC1 (stereo not given) | inactive |
| Cc1ccc([C@@H]2O[C@H](CO)[C@@H](O)[C@H](O)[C@@H]2O)cc1Cc1ccc(-c2ccc(F)cc2)s1 | inactive |
| C[C@]12CC[C@@H]3c4ccc(O)cc4C[C@@H](CCCCCCCCCS(=O)CCCC(F)(F)C(F)(F)F)[C@H]3[C@H]1CC[C@H]2O (stereo not given in full) | inactive |
| COC(=O)N[C@H](C(=O)N1CCC[C@@H]1c1ncc(-c2ccc(-c3ccc(-c4cnc([C@@H]5CCCN5C(=O)[C@@H](NC(=O)OC)C(C)C)[nH]4)cc3)cc2)[nH]1)C(C)C | inactive |
| CC(C)n1cnc2c(NCCCCCCNC(=O)OC(C)(C)C)nc(NCCO)nc21 | inactive |
| CN(C[C@@H]1COCCO1)S(=O)(=O)Nc1ccc2ccc3ncc(-c4cnn(C)c4)cc3c(=O)c2c1 | inactive |
| O=C(Nc1ccccc1Br)N[C@@H]1CCN(c2ccc(C(F)(F)F)cn2)C1 | inactive |
| CC(C)[C@H](CO)Nc1nc(Nc2ccc(C(=O)O)c(Cl)c2)c2ncn(C(C)C)c2n1 | inactive |
| CN1CCN(CCOc2cc(OC3CCOCC3)c3c(Nc4c(Cl)ccc5c4OCO5)ncnc3c2)CC1 | inactive |
| CNC(=O)c1ccccc1Sc1ccc2c(C=Cc3ccccn3)n[nH]c2c1 | inactive |
| COCCOC(=O)C1=C(C)NC2=C(C(=O)CC(c3ccccc3OC)C2)C1c1cccc(O)c1 (stereo not given) | inactive |
| CS(=O)c1ccc(-c2nc(-c3ccc(F)cc3)c(-c3ccncc3)[nH]2)cc1 (stereo not given) | inactive |
| Nc1ncnc2c1nc(Cl)n2[C@@H]1O[C@H](CO)[C@@H](O)[C@@H]1O | 23.5 µM (active) |
| COc1cc(O)c2c(c1)C(=O)c1cc(C)cc(O)c1C2=O | inactive |
| O=C(O)[C@H]1O[C@H](Oc2cc3oc(-c4ccccc4)cc(=O)c3c(O)c2O)[C@H](O)[C@@H](O)[C@H]1O | inactive |
| C[C@]12CCC3c4ccc(O)cc4CCC3C1CCC2=O (stereo not given in full) | inactive |

| SMILES | Potency |
| --- | --- |
| CC(C)(C)c1cc(C(=O)O)c(NC(=O)Nc2ccc3[nH]ncc3c2)s1 | inactive |
| O=c1cc(N2CCOCC2)oc2c(-c3cccc4c3sc3ccccc34)cccc12 | inactive |
| CC(=O)OC1C(C)OC(Oc2c(-c3ccc(O)cc3)oc3cc(O)cc(O)c3c2=O)C(O)C1OC(C)=O (stereo not given) | inactive |
| NC(=O)[C@@H](CCC(F)(F)F)N(Cc1ccc(-c2ncon2)cc1F)S(=O)(=O)c1ccc(Cl)cc1 | inactive |
| C=C1C(=O)OC2C=C(C)CCC=C(C)CCC12 (stereo not given) | inactive |
| CC=CC[C@@H](C)C(=O)[C@H]1C(=O)N[C@@H](C(C)C)C(=O)N(C)CC(=O)N(C)[C@@H](CC(C)C)C(=O)N[C@@H](C(C)C)C(=O)N(C)[C@@H](CC(C)C)C(=O)N[C@@H](C)C(=O)N[C@H](C)C(=O)N(C)[C@@H](CC(C)C)C(=O)N(C)[C@@H](CC(C)C)C(=O)N(C)[C@@H](C(C)C)C(=O)N1C | inactive |
| CC1CCC(C(=O)N(c2cc(C#CC(C)(C)C)sc2C(=O)O)C2CCC(O)CC2)CC1 (stereo not given) | inactive |
| COc1ccc(-c2oc3c(CC=C(C)C)c(OC4O[C@H](CO)[C@@H](O)[C@H](O)[C@@H]4O)cc(O)c3c(=O)c2OC2O[C@@H](C)[C@H](O)[C@@H](O)[C@@H]2O)cc1 (stereo not given in full) | inactive |
| CCn1c(C(=O)N(C2CC2)C2CC2)cc2c3c(ncn3C)c(Nc3cc(C)n(C)n3)nc21 | inactive |
| COc1ccc(-n2c(C)c([N+](=O)[O-])c3ccc(O)cc32)cc1 | inactive |
| CS(=O)(=O)N(Cc1ccco1)CC(O)Cn1c2ccccc2c2ccccc21 (stereo not given) | inactive |
| C=CCc1ccc(O)c(-c2ccc(O)c(CC=C)c2)c1 | inactive |
| Cc1ccc(Nc2cc(-c3cccc(N4C(=O)c5ccccc5C4=O)c3)ncn2)cc1NS(C)(=O)=O | inactive |
| O=c1c(O)c(-c2ccc(O)cc2)oc2cc(O)cc(O)c12 | inactive |
| COCCOc1nc(-c2ccc(Cl)c(Cl)c2)n(-c2ccc(NC(=O)CCl)cc2)n1 | inactive |
| O=C(N[C@@H](c1ccccc1)[C@@H]1CCCCN1)c1cccc(C(F)(F)F)c1Cl | inactive |
| CCC(=O)NC[C@H](Cc1ccc(OCCc2nc(-c3ccccc3)oc2C)cc1)NC(C)=CC(=O)c1ccc(C(F)(F)F)cc1 | inactive |
